In the supplement of paper PMC10849652:
Of roughly 7,900 targets only a part is listed; those with a hit were picked by preference. About 0.6% of all pairs of compound and target were hits. Values without a mark were called inactive.

Experiments:
Experiment in all cases: log2 fold change, soluble protein after heating vs DMSO (PISA); higher = thermal stabilisation; K562 cells, 10 uM, 30 min; active = over 0.2 and 3.5 SD of the protein, either way, in both replicates (recomputed)
IRAK-1-4 Inhibitor I = compound: C1COCCN1CCN2C3=CC=CC=C3N=C2NC(=O)C4=CC(=CC=C4)[N+](=O)[O-] [IRAK-1-4 Inhibitor I]
How it was run: (§1)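 Soluble protein was quantified by TMTpro 16plex LC-MS/MS after channel sums were equalised. It was obtained as the supernatant after 21,000xg for 90 min from pooled aliquots of K562 cells (2×10^6 cells/mL, 10 μM compound, 30 min) heated for 3 min across 48°C-58°C and extracted in PBS with 0.5% NP-40 at 4°C. Thermal stability values are relative to control samples and come from duplicates. They are given as log2 fold changes.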

ibrutinib = compound: C=CC(=O)N1CCC[C@@H](n2nc(-c3ccc(Oc4ccccc4)cc3)c3c(N)ncnc32)C1 [ibrutinib]
How it was run: as §1

[1] = compound: CC(=O)c1cnc2ccc(-c3cc(Cl)c(O)c(Cl)c3)nc2c1N[C@H]1CC[C@H](CN(C)C)CC1
How it was run: as §1

ralimetinib = compound: CC(C)(C)Cn1c(N)nc2ccc(-c3[nH]c(C(C)(C)C)nc3-c3ccc(F)cc3)nc21 [ralimetinib]
How it was run: as §1

[2] = compound: CC(C)(O)CC(=O)NCCn1ccc2ncnc(Nc3ccc(Oc4cccc(C(F)(F)F)c4)c(Cl)c3)c21
How it was run: as §1

[3] = compound: CC(C)C1=C2N=C(C=C(N2N=C1)NCC3=CC=CC=C3)NCCCCCCN
How it was run: as §1

[4] = compound: CC(C)C[C@@H](C=O)NC(=O)[C@H](CC(C)C)NC(=O)[C@H](CC(C)C)NC(=O)OCc1ccccc1
How it was run: as §1

pinometostat = compound: CC(C)N(C[C@H]1O[C@@H](n2cnc3c(N)ncnc32)[C@H](O)[C@@H]1O)[C@H]1C[C@@H](CCc2nc3cc(C(C)(C)C)ccc3[nH]2)C1 [pinometostat]
How it was run: as §1

[5] = compound: CC1=C(C(CC(=O)N1)C2=CC=C(C=C2)C(F)(F)F)C(=O)NC3=C(C=C4C(=C3)C=NN4)F
How it was run: as §1

[6] = compound: CC1=C(C2=C(C=C1)C(=O)C3=CC=CC=C3N2CCCN)C
How it was run: as §1

[7] = compound: CC1=C(C=C(C=C1)NC(=O)C2=CC(=CC=C2)C(C)(C)C#N)NC3=CC4=C(C=C3)N=CN(C4=O)C
How it was run: as §1

[8] = compound: CC1=C(C=C(C=C1)NC(=O)C2=CC(=CC=C2)N(C)C)NC(=O)C3=CC=C(C=C3)O
How it was run: as §1

[9] = compound: CC1=CC=C(C=C1)SC2=C3C=C(SC3=CN=C2)C(=O)N
How it was run: as §1

[10] = compound: CC1=NC(=CC=C1)C2=C(N=C(N2)C(C)(C)C)C3=CC4=NC=CN=C4C=C3
How it was run: as §1

Nexturastat A = compound: CCCCN(Cc1ccc(C(=O)NO)cc1)C(=O)Nc1ccccc1 [Nexturastat A]
How it was run: as §1

vemurafenib = compound: CCCS(=O)(=O)Nc1ccc(F)c(C(=O)c2c[nH]c3ncc(-c4ccc(Cl)cc4)cc23)c1F [vemurafenib]
How it was run: as §1

[11] = compound: CCCS(=O)(=O)Nc1ccc(F)c(C(=O)c2c[nH]c3ncc(Cl)cc23)c1F
How it was run: as §1

[12] = compound: CCCc1cc(C)[nH]c(=O)c1CNC(=O)c1cc(-c2ccnc(N3CCN(C)CC3)c2)cc2c1cnn2C(C)C
How it was run: as §1

givinostat = compound: CCN(CC)Cc1ccc2cc(COC(=O)Nc3ccc(C(=O)NO)cc3)ccc2c1 [givinostat]
How it was run: as §1

barasertib = compound: CCN(CCCOc1ccc2c(Nc3cc(CC(=O)Nc4cccc(F)c4)[nH]n3)ncnc2c1)CCOP(=O)(O)O [barasertib]
How it was run: as §1

UniProt Q9UQC2, sequence (Q9UQC2 whole entry, looked up): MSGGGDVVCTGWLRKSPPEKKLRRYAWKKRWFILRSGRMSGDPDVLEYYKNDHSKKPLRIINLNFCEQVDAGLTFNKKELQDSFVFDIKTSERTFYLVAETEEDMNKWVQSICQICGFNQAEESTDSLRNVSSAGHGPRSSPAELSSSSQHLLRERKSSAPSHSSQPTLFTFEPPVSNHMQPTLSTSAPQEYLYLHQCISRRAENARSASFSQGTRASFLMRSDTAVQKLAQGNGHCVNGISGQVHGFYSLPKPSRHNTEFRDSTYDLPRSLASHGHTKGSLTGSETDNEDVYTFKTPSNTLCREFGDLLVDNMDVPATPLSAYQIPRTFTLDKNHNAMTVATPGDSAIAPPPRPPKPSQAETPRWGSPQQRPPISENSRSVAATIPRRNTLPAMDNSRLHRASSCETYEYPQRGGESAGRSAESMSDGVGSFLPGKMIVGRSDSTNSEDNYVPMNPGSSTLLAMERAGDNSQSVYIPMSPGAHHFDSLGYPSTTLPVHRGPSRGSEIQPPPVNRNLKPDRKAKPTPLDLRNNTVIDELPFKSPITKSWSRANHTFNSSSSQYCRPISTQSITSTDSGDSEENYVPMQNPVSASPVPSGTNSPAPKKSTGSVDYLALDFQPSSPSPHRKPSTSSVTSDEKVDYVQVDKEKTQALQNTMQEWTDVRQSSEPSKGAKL
UniProt O14526, sequence (O14526 whole entry, looked up): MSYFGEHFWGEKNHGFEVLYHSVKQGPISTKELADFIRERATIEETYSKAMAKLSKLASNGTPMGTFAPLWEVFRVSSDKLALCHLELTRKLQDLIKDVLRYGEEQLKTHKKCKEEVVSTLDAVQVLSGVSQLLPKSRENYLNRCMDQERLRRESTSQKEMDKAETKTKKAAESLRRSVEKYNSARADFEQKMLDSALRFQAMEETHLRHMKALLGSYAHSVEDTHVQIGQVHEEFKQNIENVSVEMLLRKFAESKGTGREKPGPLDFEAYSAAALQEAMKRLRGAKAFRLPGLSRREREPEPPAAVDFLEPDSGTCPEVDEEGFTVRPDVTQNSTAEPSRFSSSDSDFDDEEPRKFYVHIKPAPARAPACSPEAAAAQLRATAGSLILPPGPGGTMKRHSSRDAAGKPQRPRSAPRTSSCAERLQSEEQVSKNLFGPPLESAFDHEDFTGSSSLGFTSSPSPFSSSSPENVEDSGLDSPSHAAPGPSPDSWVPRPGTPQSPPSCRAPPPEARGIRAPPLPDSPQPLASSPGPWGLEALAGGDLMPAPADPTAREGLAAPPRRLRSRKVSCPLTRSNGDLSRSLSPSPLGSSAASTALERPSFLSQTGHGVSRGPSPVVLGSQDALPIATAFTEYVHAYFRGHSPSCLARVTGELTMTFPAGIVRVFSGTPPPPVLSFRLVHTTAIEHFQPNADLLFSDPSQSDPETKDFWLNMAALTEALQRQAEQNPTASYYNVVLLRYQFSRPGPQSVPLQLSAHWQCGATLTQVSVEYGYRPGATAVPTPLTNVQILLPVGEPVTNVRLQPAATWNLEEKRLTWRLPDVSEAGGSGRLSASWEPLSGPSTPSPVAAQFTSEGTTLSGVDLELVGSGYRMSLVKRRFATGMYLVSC
UniProt O43824, sequence (O43824 whole entry, looked up): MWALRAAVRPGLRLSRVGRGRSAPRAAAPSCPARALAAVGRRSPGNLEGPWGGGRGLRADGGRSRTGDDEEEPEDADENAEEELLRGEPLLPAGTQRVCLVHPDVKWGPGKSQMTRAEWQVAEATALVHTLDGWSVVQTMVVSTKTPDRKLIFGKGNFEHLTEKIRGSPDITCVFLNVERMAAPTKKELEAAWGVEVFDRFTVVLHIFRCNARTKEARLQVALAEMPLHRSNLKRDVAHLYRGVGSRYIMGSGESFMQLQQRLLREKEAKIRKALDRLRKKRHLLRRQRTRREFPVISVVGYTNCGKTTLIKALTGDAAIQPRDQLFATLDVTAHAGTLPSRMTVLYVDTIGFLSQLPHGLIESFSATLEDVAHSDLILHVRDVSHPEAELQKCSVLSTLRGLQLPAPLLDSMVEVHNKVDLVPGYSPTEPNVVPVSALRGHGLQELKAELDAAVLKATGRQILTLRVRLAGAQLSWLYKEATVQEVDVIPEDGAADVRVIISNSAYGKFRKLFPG
UniProt Q70Z53, sequence (Q70Z53 whole entry, looked up): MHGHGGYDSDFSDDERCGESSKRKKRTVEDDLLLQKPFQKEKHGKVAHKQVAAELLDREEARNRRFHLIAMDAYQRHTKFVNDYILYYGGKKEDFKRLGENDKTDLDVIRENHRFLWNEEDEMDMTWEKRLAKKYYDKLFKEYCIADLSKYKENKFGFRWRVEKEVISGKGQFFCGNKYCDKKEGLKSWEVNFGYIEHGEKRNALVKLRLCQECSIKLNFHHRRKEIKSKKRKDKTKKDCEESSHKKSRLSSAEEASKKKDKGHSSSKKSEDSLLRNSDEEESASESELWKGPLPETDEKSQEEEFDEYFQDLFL
UniProt P15260, sequence (P15260 whole entry, looked up): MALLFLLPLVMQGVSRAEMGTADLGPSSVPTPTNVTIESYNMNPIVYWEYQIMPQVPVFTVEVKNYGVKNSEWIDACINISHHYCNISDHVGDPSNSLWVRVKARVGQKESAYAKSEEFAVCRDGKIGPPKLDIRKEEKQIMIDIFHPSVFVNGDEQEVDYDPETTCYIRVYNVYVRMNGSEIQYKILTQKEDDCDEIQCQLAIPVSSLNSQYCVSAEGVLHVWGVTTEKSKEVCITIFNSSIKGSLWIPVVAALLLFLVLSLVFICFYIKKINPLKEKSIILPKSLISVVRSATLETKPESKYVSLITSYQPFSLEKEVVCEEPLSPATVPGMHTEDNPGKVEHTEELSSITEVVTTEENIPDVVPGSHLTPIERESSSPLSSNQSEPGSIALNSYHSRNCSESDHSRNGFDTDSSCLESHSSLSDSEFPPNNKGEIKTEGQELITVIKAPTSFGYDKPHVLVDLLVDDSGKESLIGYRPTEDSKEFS
UniProt Q8IVP5, sequence (Q8IVP5 whole entry, looked up): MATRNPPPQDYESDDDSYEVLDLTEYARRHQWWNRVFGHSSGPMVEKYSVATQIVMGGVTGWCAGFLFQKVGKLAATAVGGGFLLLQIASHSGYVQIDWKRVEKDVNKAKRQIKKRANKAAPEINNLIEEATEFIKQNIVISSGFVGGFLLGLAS
UniProt Q9HCG7, sequence (Q9HCG7 whole entry, looked up): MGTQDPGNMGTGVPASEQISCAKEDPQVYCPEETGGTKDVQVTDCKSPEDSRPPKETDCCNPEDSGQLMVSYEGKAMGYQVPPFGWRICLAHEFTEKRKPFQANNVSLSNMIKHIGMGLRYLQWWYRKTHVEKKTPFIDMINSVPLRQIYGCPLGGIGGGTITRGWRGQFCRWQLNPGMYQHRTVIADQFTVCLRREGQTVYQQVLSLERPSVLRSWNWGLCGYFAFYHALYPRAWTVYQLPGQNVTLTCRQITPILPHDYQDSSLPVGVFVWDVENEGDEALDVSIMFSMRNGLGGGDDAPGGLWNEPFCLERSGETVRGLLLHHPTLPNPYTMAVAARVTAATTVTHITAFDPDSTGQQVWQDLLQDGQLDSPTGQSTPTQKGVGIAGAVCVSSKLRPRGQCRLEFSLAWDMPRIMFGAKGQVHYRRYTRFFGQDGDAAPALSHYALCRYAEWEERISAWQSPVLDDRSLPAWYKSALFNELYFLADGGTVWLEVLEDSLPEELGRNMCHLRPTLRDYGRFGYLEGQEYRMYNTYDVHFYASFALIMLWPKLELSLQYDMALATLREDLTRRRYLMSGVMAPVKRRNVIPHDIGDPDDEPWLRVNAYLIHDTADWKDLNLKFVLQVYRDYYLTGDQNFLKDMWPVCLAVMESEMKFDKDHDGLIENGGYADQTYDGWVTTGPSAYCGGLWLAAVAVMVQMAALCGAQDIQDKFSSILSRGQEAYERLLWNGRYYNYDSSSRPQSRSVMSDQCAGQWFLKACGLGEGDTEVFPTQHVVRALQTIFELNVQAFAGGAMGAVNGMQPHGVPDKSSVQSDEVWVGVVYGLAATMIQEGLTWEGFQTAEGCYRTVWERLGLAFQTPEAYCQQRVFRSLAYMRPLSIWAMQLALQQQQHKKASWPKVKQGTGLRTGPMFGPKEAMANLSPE
UniProt Q969S8, sequence (Q969S8 whole entry, looked up): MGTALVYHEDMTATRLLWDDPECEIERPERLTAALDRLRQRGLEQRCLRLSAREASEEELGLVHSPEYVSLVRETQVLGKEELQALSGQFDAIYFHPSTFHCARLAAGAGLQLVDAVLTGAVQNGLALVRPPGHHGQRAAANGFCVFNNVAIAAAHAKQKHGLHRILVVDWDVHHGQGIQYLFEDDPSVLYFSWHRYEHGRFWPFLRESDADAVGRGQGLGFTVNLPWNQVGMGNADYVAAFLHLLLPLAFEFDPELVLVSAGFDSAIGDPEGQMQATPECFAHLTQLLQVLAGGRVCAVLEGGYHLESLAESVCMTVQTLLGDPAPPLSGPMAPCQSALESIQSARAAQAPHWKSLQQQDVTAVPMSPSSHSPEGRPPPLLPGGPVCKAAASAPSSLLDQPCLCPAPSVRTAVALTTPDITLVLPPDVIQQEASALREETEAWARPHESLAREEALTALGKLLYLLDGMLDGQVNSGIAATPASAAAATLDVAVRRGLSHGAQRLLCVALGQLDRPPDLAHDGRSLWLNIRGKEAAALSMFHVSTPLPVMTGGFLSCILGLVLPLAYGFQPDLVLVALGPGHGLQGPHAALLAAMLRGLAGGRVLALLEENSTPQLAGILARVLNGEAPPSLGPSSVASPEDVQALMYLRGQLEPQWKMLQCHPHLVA
UniProt O14893, sequence (O14893 whole entry, looked up): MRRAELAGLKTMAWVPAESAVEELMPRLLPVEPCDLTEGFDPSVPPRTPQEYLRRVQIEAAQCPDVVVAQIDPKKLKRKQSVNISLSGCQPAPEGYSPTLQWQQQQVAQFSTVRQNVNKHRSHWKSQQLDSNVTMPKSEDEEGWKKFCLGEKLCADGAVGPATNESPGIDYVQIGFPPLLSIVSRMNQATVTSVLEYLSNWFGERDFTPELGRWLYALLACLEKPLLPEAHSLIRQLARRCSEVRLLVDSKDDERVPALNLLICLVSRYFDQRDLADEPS

Target	log2 fold change (IRAK-1-4 Inhibitor I)	log2 fold change (ibrutinib)	log2 fold change [1]	log2 fold change (ralimetinib)	log2 fold change [2]	log2 fold change [3]	log2 fold change [4]	log2 fold change (pinometostat)	log2 fold change [5]	log2 fold change [6]	log2 fold change [7]	log2 fold change [8]	log2 fold change [9]	log2 fold change [10]	log2 fold change (Nexturastat A)	log2 fold change (vemurafenib)	log2 fold change [11]	log2 fold change [12]	log2 fold change (givinostat)	log2 fold change (barasertib)
HAX1 (UniProt O00165)	-0.017	-0.036	-0.07	0.026	-0.156	-0.498 (active)	0.045	0.107	0.047	0.065	-0.018	-0.101	0.03	-0.058	0.066	-0.012	0.082	0.045	0.009	0.046
GTPBP6 (UniProt O43824)	-0.043	-0.081	0.028	0.039	0.111	0.204	0.024	0.062	0.112	0.013	0.038	0.014		-0.042	-0.037	0.015		0.006	-0.062	-0.015
GEMIN2 (UniProt O14893)	-0.046	0.055	-0.061	0.049	-0.307		0.012	-0.096	0.044		-0.073	0.033	0	-0.002	0.243	-0.028	-0.023	0.029		0.078
HDAC10 (UniProt Q969S8)		-0.01	0.137	0.006		-0.124	-0.026		0.037	-0.287		0.027	-0.001			0.231	0.046	0.056	0.153	-0.117
FCHO1 (UniProt O14526)	-0.114		-0.593 (active)	-0.081	-0.073	0.045	0.191	0.05	0.094	-0.011	0.103	-0.023	0.004	-0.016	0.053	0.254	0.037	-0.003	0.073	
HBZ, A0A494C057		0.284				-0.054			-0.145									0.051	0.109	0.013
GPD1 (UniProt P21695)		0.059	-0.066	-0.141	0.079	0.268	-0.051		0.096	0.009	0.011	-0.046	0.021		0.653 (active)	0.02	-0.042	-0.34	0.514	0.062
HNRNPK isoform 3 (UniProt P61978)	-0.011	-0.001		0.03	0.087	0.075	0.041	-0.021	-0.039	0.21	-0.015	0.027		0.066	0.085	-0.066		-0.067	0.062	-0.136
IFNGR1 (UniProt P15260)		0.224	-0.086	-0.017	-0.067	0.199	0.14		0.054	-0.093	-0.246	0.048	-0.056		0.743 (active)	-0.124	-0.181	-0.174	0.281	0.028
FMR1 (UniProt Q06787)	0.091			0.036		0.149	0.056	0.153			-0.023	0.036	-0.066	-0.163			-0.094	-0.068	-0.203	
GAB2 (UniProt Q9UQC2)	-0.097		-0.573	0.059	-0.242	-0.616	0.094	0.081		0.004	-0.053	-0.21	0.022	0.077	0.075	-0.071	-0.349	0.099	0.101	
FUNDC1 (UniProt Q8IVP5)		-0.023									0.007		0.118				-0.013	-0.285		0.052
FBXO9 (UniProt Q9UK97)	-0.034	-0.119		0.137		-0.101	0.088	0.038	-0.062	0.137		0.009	0.064	-0.025		0	0.061	0.052	0.111	0.117
GBA2 (UniProt Q9HCG7)	-0.082	-0.027	-0.073		0.048	0.326		0.121	0.003	-0.003	-0.079		-0.043	0	0.051	0	-0.032	-0.076	-0.02	0.008
FRA10AC1 isoform 3 (UniProt Q70Z53)	0.005	-0.014	0.024		-0.024	0.169		0.001	-0.03	-0.201	-0.068		0.04	0.041	-0.096	0.104	0.001	-0.001	0.052	-0.002
GSE1 (UniProt Q14687)		0.057		-0.065			0.003		0.044			0.071				-0.13				0.232
IDH3A isoform 2 (UniProt P50213)	0.196	0.008	-0.004			0.153		0.011	-0.033	0.059				-0.083					0.175	-0.012
FCF1 (UniProt Q9Y324)	-0.083			0.223	0.032		0.074	0.334		-1.04 (active)	0.017	-0.011	-0.114	-0.187	0.271	-0.139	-0.167	0.324		
FGG (UniProt P02679)				-0.048			0.231					0.067	-0.093				-0.214			
